Results on 31 molecules are retold here after PubChem BioAssay (NCATS).

Each structure is given as a SMILES string. Inconclusive results are not listed. Entries that show only a call come without a potency. Activity calls are given as the source filed them. Unless noted, the call rests on the fitted dose curve; in most records, active means well fitted inhibition curve with a large enough effect; inconclusive means small, poorly fitted or top-dose-only effect; inactive means flat fitted curve, though single readings scatter.

Sequence of Ubiquitin carboxyl-terminal hydrolase 1 (Homo sapiens) (O94782 whole entry, looked up): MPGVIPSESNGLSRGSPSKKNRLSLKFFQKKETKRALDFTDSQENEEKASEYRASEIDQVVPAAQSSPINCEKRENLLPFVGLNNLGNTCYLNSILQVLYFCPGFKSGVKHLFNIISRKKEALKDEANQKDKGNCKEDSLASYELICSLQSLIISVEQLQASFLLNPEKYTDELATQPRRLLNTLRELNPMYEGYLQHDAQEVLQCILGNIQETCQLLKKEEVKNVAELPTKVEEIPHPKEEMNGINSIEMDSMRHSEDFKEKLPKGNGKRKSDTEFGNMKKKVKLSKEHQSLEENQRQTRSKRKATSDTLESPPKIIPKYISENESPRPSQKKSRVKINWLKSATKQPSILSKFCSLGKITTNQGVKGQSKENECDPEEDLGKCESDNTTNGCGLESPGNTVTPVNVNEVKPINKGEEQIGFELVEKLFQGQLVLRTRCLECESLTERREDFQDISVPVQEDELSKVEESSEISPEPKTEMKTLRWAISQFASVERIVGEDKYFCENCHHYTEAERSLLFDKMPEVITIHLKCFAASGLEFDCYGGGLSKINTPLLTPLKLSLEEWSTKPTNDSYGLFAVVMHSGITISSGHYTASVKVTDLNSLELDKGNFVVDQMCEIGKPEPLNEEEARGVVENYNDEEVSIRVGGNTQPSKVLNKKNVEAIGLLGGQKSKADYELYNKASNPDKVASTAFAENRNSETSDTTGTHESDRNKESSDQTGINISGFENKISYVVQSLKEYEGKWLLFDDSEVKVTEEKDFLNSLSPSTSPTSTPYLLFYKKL
Sequence of Estrogen receptor (Homo sapiens) (P03372 whole entry, looked up): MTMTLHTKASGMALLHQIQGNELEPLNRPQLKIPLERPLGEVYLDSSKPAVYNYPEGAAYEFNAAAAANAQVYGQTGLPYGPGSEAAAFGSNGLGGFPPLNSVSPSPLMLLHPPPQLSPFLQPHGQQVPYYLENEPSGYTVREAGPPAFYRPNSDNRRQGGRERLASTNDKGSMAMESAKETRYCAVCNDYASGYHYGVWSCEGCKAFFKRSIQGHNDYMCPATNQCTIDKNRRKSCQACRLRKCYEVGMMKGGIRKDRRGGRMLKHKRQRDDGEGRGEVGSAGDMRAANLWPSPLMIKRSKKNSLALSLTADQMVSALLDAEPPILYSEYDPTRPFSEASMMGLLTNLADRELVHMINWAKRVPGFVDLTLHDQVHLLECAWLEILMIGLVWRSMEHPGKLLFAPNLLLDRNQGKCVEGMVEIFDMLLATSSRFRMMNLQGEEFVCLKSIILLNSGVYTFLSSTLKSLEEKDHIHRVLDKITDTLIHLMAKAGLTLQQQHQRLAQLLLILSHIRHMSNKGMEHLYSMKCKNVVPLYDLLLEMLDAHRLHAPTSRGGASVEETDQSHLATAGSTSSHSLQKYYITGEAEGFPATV
Sequence of Bile acid receptor (Homo sapiens) (Q96RI1 whole entry, looked up): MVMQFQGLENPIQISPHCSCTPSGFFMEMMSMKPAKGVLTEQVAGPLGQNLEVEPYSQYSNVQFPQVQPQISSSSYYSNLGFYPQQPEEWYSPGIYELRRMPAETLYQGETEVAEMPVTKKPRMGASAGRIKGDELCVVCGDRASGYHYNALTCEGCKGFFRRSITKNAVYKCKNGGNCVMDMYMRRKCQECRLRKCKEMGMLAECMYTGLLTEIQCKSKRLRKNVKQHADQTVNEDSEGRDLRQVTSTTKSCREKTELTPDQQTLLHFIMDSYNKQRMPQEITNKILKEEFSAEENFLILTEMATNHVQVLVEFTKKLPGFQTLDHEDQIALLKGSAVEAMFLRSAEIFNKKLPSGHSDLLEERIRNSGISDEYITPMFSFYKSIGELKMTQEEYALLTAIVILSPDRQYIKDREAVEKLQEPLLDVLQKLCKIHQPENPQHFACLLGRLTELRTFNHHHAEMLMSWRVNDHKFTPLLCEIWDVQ

The first test addresses Ubiquitin carboxyl-terminal hydrolase 1 (Homo sapiens) (UniProt O94782). Briefly: Inhibitors of USP1/UAF1: Pilot qHTS (AID 504865).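 Further: rhodamine fluorescence freed from ubiquitin-rhodamine substrate followed over time; top concentration of the series differs between compounds; nearly all actives have a fitted effect of over 35% in size.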 As to conditions: purified USP1/UAF1, Ub-rhodamine cleavage fluorescence; series mostly up to 114 µM. Summed up: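 In 50mM HEPES pH 7.8 containing 0.5mM EDTA, 1mM TCEP, 0.1 mg/ml BSA and 0.01% Tween-20, 1nM USP1/UAF1 is exposed to compound for 15 min, then Ub-Rho (150nM final) is added and fluorescence is read over time.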
For orientation: Quantitative high-throughput screening tests each substance at several concentrations.
Take `CC(C)(C)C(=O)C(Oc1ccc(Cl)cc1)n1cncn1` (configuration not stated): the Potency result was “inactive”. For the molecule `CCN1C[C@@]2(COC(=O)c3ccccc3N3C(=O)CC(C)C3=O)CC[C@H](OC)[C@]34C5C[C@@H]6[C@@H](OC)C[C@@](O)(C5[C@H]6OC)[C@@](O)(C13)[C@@H](OC)C24` (some centres not stated), the Potency entry was “inactive”.

For `CC(C)N1C(=O)c2ccccc2NS1(=O)=O`, the Potency result was “inactive”. With `C=C[C@H]1CN2CCC1C[C@@H]2C(O)c1ccnc2ccccc12` (some centres not stated), the Potency result is “inactive”. Turning to `O=C(O)COc1cc(Cl)c(Cl)cc1Cl`, the Potency result was “inactive”. Same read-out and setting: then `O=C1CC2OCC=C3CN4CC[C@]56c7ccccc7N1[C@H]5[C@H]2C3C[C@H]46` (some centres not stated), with “inactive”; and `COC1CC(OC2CC[C@@]3(C=O)C4CC[C@]5(C)C(C6=CC(=O)OC6)CC[C@@]5(O)C4CC[C@]3(O)C2)OC(C)C1O` (some centres not stated), with “inactive”. As for `C[C@]12CCC(=O)C=C1CCc1ccc(O)cc12`, the Potency entry was “inactive”. As to `CC1OC(O[C@@H]2C(O)CC(O[C@@H]3C(O)C[C@@H](OC4CC[C@]5(C)[C@H](CC[C@H]6[C@@H]5CC[C@]5(C)C(C7=CC(=O)OC7)C(O)C[C@@]65O)C4)OC3C)OC2C)CC(O)C1O` (some centres not stated), the Potency entry is “inactive”. For the molecule `CC1(C)C(O)CC(O)[C@]2(C)C1CC(=O)[C@]1(C)C2CC[C@@]2(C)C(c3ccoc3)OC(=O)C3OC321` (some centres not stated), the Potency result is “inactive”. Still for that read-out and setting: the same measure for `CCC(=O)Nc1ccc(Cl)c(Cl)c1`: “inactive”; for `CNC(=O)CSP(=S)(OC)OC`: “inactive”. `C[C@@]12CCC(Cl)C[C@H]1CCC1C2CC[C@]2(C)C(=O)CCC12` (some centres not stated): the Potency result is “inactive”. Take `N#Cc1c(Cl)cccc1Cl`: the Potency result is “inactive”. `C[C@]1(C(=O)O)CCC[C@]2(C)c3cc(O)ccc3CC[C@@H]12`: the Potency entry is “inactive”. Turning to `CC(C)(C)[C@]1(O)C[C@@H]2OC(=O)C[C@@]23C(=O)O[C@@H]2OC(=O)[C@H](O)[C@]213`, the Potency entry is “inactive”. On the same count and under the same terms, then `COc1nc(NC(C)C)nc(NC(C)C)n1`, with “inactive”; and `COC1=CC23CCCN2CCc2cc4c(cc2C3C1O)OCO4` (configuration not stated), with “inactive”.

As to `CCc1cccc(C)c1N(C(=O)CCl)C(C)COC` (configuration not stated), the Potency entry is “inactive”.

Regarding `CNC(=O)Oc1ccccc1OC(C)C`, the Potency entry is “inactive”.

Regarding `COc1cc(C2c3cc4c(cc3C(O)[C@H]3COC(=O)C23)OCO4)cc(OC)c1OC` (some centres not stated), the Potency result is “inactive”. Still for that read-out and setting: then `CC1CC[C@@]2(NC1)O[C@@H]1C[C@H]3C4CC=C5C[C@@H](O)CC[C@]5(C)C4CC[C@]3(C)[C@H]1[C@@H]2C` (some centres not stated), with “inactive”.

For the next test, the target named is DNA dC->dU-editing enzyme APOBEC-3G (Homo sapiens) (UniProt Q9HC16). Briefly: qHTS for inhibitors of Vif-A3G interactions: Validation (AID 588379). The note with it: Vif-A3G protein interaction assay; series mostly up to 46.1 µM. Summed up: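 HeLa cells stably expressing Vif and A3G-eYFP, 700 cells/well, incubated overnight at 37 deg C, then exposed to compound overnight at 37 deg C. Inhibition of Vif-mediated degradation read as increased yellow fluorescence (Ex 488/Em 500-530) by laser-scanning cytometry.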
Sequence of DNA dC->dU-editing enzyme APOBEC-3G (Homo sapiens) (Q9HC16 whole entry, looked up): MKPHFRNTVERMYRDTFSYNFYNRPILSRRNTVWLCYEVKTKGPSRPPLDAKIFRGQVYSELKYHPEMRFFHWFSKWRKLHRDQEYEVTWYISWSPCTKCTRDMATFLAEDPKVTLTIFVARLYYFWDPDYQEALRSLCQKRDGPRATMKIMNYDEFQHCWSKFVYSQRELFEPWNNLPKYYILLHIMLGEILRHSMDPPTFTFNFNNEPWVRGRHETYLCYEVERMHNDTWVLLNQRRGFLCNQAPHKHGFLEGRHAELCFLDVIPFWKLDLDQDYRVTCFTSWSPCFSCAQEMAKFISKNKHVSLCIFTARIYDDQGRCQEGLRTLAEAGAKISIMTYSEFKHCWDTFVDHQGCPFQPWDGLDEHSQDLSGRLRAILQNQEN
On to `CC(C)(O)[C@@H]1C2OC(=O)[C@@H]1[C@]1(O)C[C@H]3O[C@]34C(=O)O[C@H]2[C@]14C`, for which the molecule was called inactive. Regarding `CC[C@@H]1CN2CC[C@@H]1C[C@H]2[C@H](O)c1ccnc2ccc(OC)cc12`, the outcome was inactive. For `O=C1CCCC2[C@@H]3CCCN4CCC[C@@H](CN12)C34` (some centres not stated), the call was inactive. As for `C[C@]12CCC3C(CC[C@H]4C[C@@H](O)CC[C@]34C)[C@@H]1CCC2=O` (some centres not stated), the outcome was inactive. On to `CCN1C[C@@]2(COC(=O)c3ccccc3N3C(=O)CC(C)C3=O)CC[C@H](OC)[C@]34C5C[C@@H]6[C@@H](OC)C[C@@](O)(C5[C@H]6OC)[C@@](O)(C13)[C@@H](OC)C24` (some centres not stated), for which the result was inactive. For the molecule `C=C[C@H]1CN2CCC1C[C@@H]2C(O)c1ccnc2ccccc12` (some centres not stated), the result was inactive. For `O=C1CC2OCC=C3CN4CC[C@]56c7ccccc7N1[C@H]5[C@H]2C3C[C@H]46` (some centres not stated), the call was inactive. Turning to `C[C@]1(C(=O)O)CCC[C@]2(C)c3cc(O)ccc3CC[C@@H]12`, the outcome was inactive. On the same count and under the same terms, then `CC(C)(C)[C@]1(O)C[C@@H]2OC(=O)C[C@@]23C(=O)O[C@@H]2OC(=O)[C@H](O)[C@]213`, with “inactive”; and `CC1CC[C@@]2(NC1)O[C@@H]1C[C@H]3C4CC=C5C[C@@H](O)CC[C@]5(C)C4CC[C@]3(C)[C@H]1[C@@H]2C` (some centres not stated), with “inactive”.

For the next test, the target named is Estrogen receptor (Homo sapiens) (UniProt P03372). As to the kind of experiment: qHTS assay for small molecule antagonists of estrogen receptor alpha signaling (AID 588513; active means well fitted curve in the direction sought with a large enough effect in the signal ratio, with a control signal flat, not every such curve was filed as active; the % refers to the signal ratio). As to conditions: ER-alpha-UAS-bla HEK293, beta-lactamase ratio, antagonist mode; series mostly up to 76.9 µM. Summed up:
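Fluorescence from CCF4 substrate after 2 h at room temperature gave reporter activity; cells had been exposed to compound and 0.5nM 17-beta-estradiol for 18 h at 37 C. Hill-equation fitting yielded IC50 and maximal response.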
Regarding `CNC(=O)Oc1cccc2c1OC(C)(C)O2`, the Potency result was “inactive”. On to `CCS(=O)CCSP(=O)(OC)OC` (configuration not stated), for which the Potency entry is “inactive”. Take `COP(N)(=O)SC` (configuration not stated): the Potency result is “inactive”.

Consider `CC(C)N1C(=O)c2ccccc2NS1(=O)=O`, for which the Potency result was “inactive”. As to `CNC(=O)CSP(=S)(OC)OC`, the Potency result is “inactive”.

Consider `N#Cc1c(Cl)cccc1Cl`, for which the Potency result is “inactive”. Consider `COc1nc(NC(C)C)nc(NC(C)C)n1`, for which the Potency result was “inactive”. For `CNC(=O)Oc1ccccc1OC(C)C`, the Potency entry was “inactive”.

For another test the target is unchanged. Briefly: qHTS assay for small molecule agonists of estrogen receptor alpha signaling (AID 588514; calls by dose curve; further: nearly all actives have a fitted effect of over 70% in size; further: potency means the concentration at half of the fitted maximal effect). The note with it: ER-alpha-UAS-bla HEK293, beta-lactamase ratio, 18 h; series mostly up to 76.8 µM. Summed up: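 ER-alpha-UAS-bla GripTite HEK293 cells, 5000/well in 2% charcoal/dextran-stripped FBS medium, treated with compound titrations 18 h at 37 C. CCF4 beta-lactamase read by fluorescence after 2 h RT; normalised to 20 nM 17-beta-estradiol (100%) and DMSO (0%), Hill fit for EC50 and efficacy.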
Turning to `CC(C)OC(=O)Nc1cccc(Cl)c1`, the Potency entry was “inactive”.

For the molecule `CNC(=O)Oc1cccc2c1OC(C)(C)O2`, the Potency result is “inactive”. As to `CCS(=O)CCSP(=O)(OC)OC` (configuration not stated), the Potency result was “inactive”.

As for `COP(N)(=O)SC` (configuration not stated), the Potency result was “inactive”. The same measure, in the same setting: then `CC(C)(C)C(=O)C(Oc1ccc(Cl)cc1)n1cncn1` (configuration not stated), with 39.8 µM (active); and `CC(C)N1C(=O)c2ccccc2NS1(=O)=O`, with “inactive”; and `CNC(=O)CSP(=S)(OC)OC`, with “inactive”. For `N#Cc1c(Cl)cccc1Cl`, the Potency entry was “inactive”. Take `COc1nc(NC(C)C)nc(NC(C)C)n1`: the Potency result is “inactive”. The same measure, in the same setting: the same measure for `CNC(=O)Oc1ccccc1OC(C)C`: “inactive”.

The next test has as its target Bile acid receptor (Homo sapiens) (UniProt Q96RI1). As to the kind of experiment: qHTS assay for small molecule antagonists of farnesoid X receptor signaling (AID 588526; calls by dose curve). As to conditions: HEK293T FXR-UAS-bla, beta-lactamase ratio, antagonist mode; series mostly up to 76.7 µM. In short, it runs like this:
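Beta-lactamase reporter antagonist mode: HEK293T FXR-UAS-bla cells, titrated compound, CDCA stimulation, 16 h 37 C, CCF4 dye 2 h RT. Data normalized to CDCA 50 uM and DMSO; Hill-fit IC50.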
As for `CC(C)OC(=O)Nc1cccc(Cl)c1`, the outcome was inactive.

On to `CNC(=O)Oc1cccc2c1OC(C)(C)O2`, for which the result was inactive. Turning to `CCCCSP(=O)(SCCCC)SCCCC`, the result was inactive. For `CCS(=O)CCSP(=O)(OC)OC` (configuration not stated), the outcome was inactive.

With `COP(N)(=O)SC` (configuration not stated), the result was inactive. On to `O=C(O)COc1cc(Cl)c(Cl)cc1Cl`, for which the result was inactive.

As for `COc1nc(NC(C)C)nc(NC(C)C)n1`, the result was inactive.
